Source: PubChem (National Center for Advancing Translational Sciences (NCATS))
Most compounds without a hit are left out; they make up all but 19% or so of the library.
Cycloheximide cs – counter-screen hit for Shiga toxin inhibitors, cycloheximide | max response, % | 300,000 compounds, 12% hits | cell reporter, cycloheximide protein synthesis inhibition counterscreen | AID 2314; in the data active = max response mostly above about 13%, no sharp cut-off; inactive = mostly below about 14%; note: read at 38.3 µM for the half of the compounds with a filed dose; 0% is about no effect
Pf growth 48h – P. falciparum growth inhibition at 48 hours (one generation); P. falciparum luciferase growth in erythrocytes, 48 h; Potency, µM (top dose mostly 28.7 µM), inactives show at the top dose activity change, negative = inhibition, hits mostly inhibitors; 310,000 compounds, 5.9% hits; AID 504832; note: potency is the fitted concentration of half-maximal effect; % is set by controls: 0 for no effect and ±100 for the full control effect
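Compounds are pin-transferred into medium, infected erythrocytes (2% hematocrit, 0.1% parasitemia final) are added, and plates sit one parasite generation at 37 C in 5% CO2. Detection reagent is then added and luminescence measured.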
Pf growth 96h – P. falciparum growth inhibition at 96 hour, primary screen for plastid delayed-death inhibitors | P. falciparum luciferase reporter growth, 96 h | Potency, µM (highest dose often 28.7 µM), for the others: at the top dose activity change, negative = inhibition, usual class: inhibitors | 320,000 compounds, 6.9% hits | AID 504834; note: potency is the fitted concentration of half-maximal effect; % is set by controls: 0 for no effect and ±100 for the full control effect
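P. falciparum expressing integrated firefly luciferase grown in erythrocytes (2% hematocrit, 0.05% parasitemia final) with compounds for 96 hours at 37 C, 5% CO2. Growth inhibition read as loss of luminescence after adding luciferase detection reagent.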
MARV entry inh – Marburg virus entry inhibition; Potency, µM (top dose mostly 37.8 µM), for inactives: at the highest dose activity change, negative = inhibition, actives largely listed as inhibitors; 300,000 compounds, 1.8% hits; Marburg virus pseudotyped entry inhibition, cell reporter; calls by dose curve; tested in HEK293 cells; note: potency is the fitted concentration of half-maximal effect; % is set by controls: 0 for no effect and ±100 for the full control effect
LASV entry inh – Lassa virus entry inhibition | Lassa virus pseudotype entry inhibition, cell reporter | Potency, µM (series often up to 37.9 µM), inactives show top-dose activity change, negative = inhibition, most hits filed as inhibitors | 300,000 compounds, 1.2% hits | AID 540256; calls by dose curve; tested in HEK293 cells; note: potency is the fitted concentration of half-maximal effect; % is set by controls: 0 for no effect and ±100 for the full control effect; nearly all actives have a fitted effect of over 50% in size
Shiga inhibitor – blocks Shiga toxin action in Vero cells. Vero cells, Shiga toxin protein synthesis inhibition reporter. 290,000 compounds, 9.2% hits. inhibition, % at 38.7 µM; in the data active = inhibition mostly above about 28%, no sharp cut-off; inactive = mostly below about 43%; note: 0% is about no effect
* marks the source's active call; other numbers are inactive results; i = inactive; ? = inconclusive; nt = no result shown; [ ] = remark or other dose. Unless noted, calls come from the whole dose curve; as a rule, active = well fitted inhibition curve with a large enough effect; inconclusive = small, poorly fitted or top-dose-only effect, or another doubt; inactive = no such curve, though single readings can be large or run the other way.

SMILES	Cycloheximide cs	Pf growth 48h	Pf growth 96h	MARV entry inh	LASV entry inh	Shiga inhibitor
COc1ccc(C(=O)Nc2ccc(NC(=O)c3cccs3)cc2)cc1OC	nt	nt	nt	nt	2%[46.1 µM]	nt
O=C(c1ccco1)N1CCCC(c2nc3c(nnn3Cc3ccccc3)c(=O)[nH]2)C1 (stereo not drawn)	-3	?	-6%	1%[46.1 µM]	4%	-7
CCOC(=O)Cc1c(C)nc2c(-c3ccc(OC)c(OC)c3)c(C)nn2c1C	nt	nt	nt	-24%[46.1 µM]	?	nt
O=C(N[C@@H]1CCC(=O)N(CC[C@H](Oc2ccccc2)c2ccccc2)CC1)OCc1ccccc1	2	0.41µM*	10µM*	nt	nt	14
CCc1c(C)sc(NC(=O)c2cc(C(C)C)on2)c1C#N	13*	23%	55%	nt	nt	55*
CCO[C@@H]1OC(C(=O)NCc2ccccc2)=C[C@H](c2csc3ccccc23)[C@H]1CCCO	1	?	10µM*	nt	nt	-1
Cc1ccc(C2=NC(C)(C)N=C2SCC(=O)Nc2ccc(Cl)cc2)cc1	0	nt	4.1µM*	?	-3%	4
c1ccc2[nH]c(CSc3nnc(-c4ccncc4)o3)nc2c1	8	-28%	?	-1%	4%	-8
S=C(NCCc1ccccc1)NCCc1cnc[nH]1	16*	25%	?	nt	nt	nt
Cc1ccc(S(=O)(=O)N(C)C)cc1NC(=O)Nc1ccccc1	-3	4.1µM*	17%	-4%[46.1 µM]	3%[46.1 µM]	-10
Cc1cc(C)c(C)c(S(=O)(=O)N2CCN(CC(=O)c3c(N)n(Cc4ccccc4)c(=O)n(C)c3=O)CC2)c1C	-2	5.9µM*	?	?	?	17
CCc1cccc(NC(=O)C2CCCN2S(=O)(=O)c2ccc3c(c2)CC(C)N3C(C)=O)c1 (stereo not drawn)	4	12µM*	?	nt	nt	13
Nc1nnn(-c2ccccc2)c1-c1ccccc1	nt	nt	nt	0%[46.1 µM]	-17%	nt
O=C(/C=C/C(=O)NCc1cccs1)NCc1cccs1	-3	6%	25%	-3%[46.1 µM]	-15%	-4
COc1ccc(/C=C2\SC(=S)N(CCC(=O)N3CCCCC3CCO)C2=O)cc1 (stereo not drawn)	7	?	?	nt	nt	13
C#CC(C)(CC)NC(=O)Cn1nnc(-c2ccc(OCc3ccccc3C)cc2)n1 (stereo not drawn)	nt	nt	nt	18%[46.1 µM]	?	nt
CCNc1ccc2c(Cl)cc(=O)oc2c1	19*	-12%	?	12%	-3%	22
c1ccc(-c2cnc(-c3ccccc3)nc2)cc1	69*	257%	nt	?	?	88*
COc1cccc(C=NNc2ccc([N+](=O)[O-])cn2)c1OC	nt	nt	nt	0%[46.1 µM]	-6%[46.1 µM]	nt
CCCc1nn(C)c(C(=O)Nc2cccc3ccccc23)c1Cl	12	7%	-18%	-15%	8%	36*
CC[C@@]1(c2ccccc2)C(=O)N(C(=O)OC)N1C(=O)OC	5	1%	63%	nt	nt	3
Cc1ccc(-n2[nH]c(C)c(/C=N/NC(=O)c3ccc(O)cc3O)c2=O)cc1	25*	?	?	nt	nt	73*
CCCCNC(=O)c1cc2cc(CC)ccc2[nH]1	14*	?	?	nt	nt	-4
COCCNC(=O)C(c1cccc(OC)c1)N(C(=O)Cn1nnc2ccccc21)c1cccnc1 (stereo not drawn)	1	nt	-21%	11%[46.1 µM]	12%	25
Cc1[nH]nc2c1C(c1ccc(Cl)cc1)C(C#N)=C(N)O2 (stereo not drawn)	19*	0%	-37%	8%[46.1 µM]	13%	-13
SMILES	Cycloheximide cs	Pf growth 48h	Pf growth 96h	MARV entry inh	LASV entry inh	Shiga inhibitor
COc1cc2c(cc1OC)C(COc1ccc(F)cc1)N(C(=O)c1cccc(F)c1)CC2 (stereo not drawn)	nt	nt	nt	nt	-19%[46.1 µM]	nt
Cc1cc(NC(=O)CSc2nc(Cc3ccccc3)c(C)[nH]2)no1	-5	-20%	136%	21%[46.1 µM]	?	3
CCN(CC)S(=O)(=O)c1ccc(NC(=O)c2ccc(CN3CCOCC3)cc2)cc1	1	6.6µM*	-15%	?	?	5
CCc1ccc(C(=O)NNc2ccc(S(N)(=O)=O)cc2)cc1	1	29%	26%	19%	?	14
N#Cc1c(N)nc(Sc2ccc(Cl)cc2)c(C#N)c1-c1ccccc1Cl	2	?	7.4µM*	?	?	-4
CCOCCCNC(=O)c1cc(C)nn1-c1ccccc1	-4	8%	12µM*	nt	nt	20
O=C(Nc1ccccc1-c1nnc(SCc2ccc(Cl)cc2Cl)o1)c1ccccc1	-3	-3%	2.3µM*	5%	-13%	-13
Nc1nonc1NC(=O)CSc1nc2ccccc2s1	18	19%	10µM*	15%[46.1 µM]	-5%	12
O=C(Cc1ccccc1)Nc1ccc(NC(=O)c2ccccc2)c(Cl)c1	2	0%	?	nt	nt	2
CC1CCCCC12NC(=O)N(CC(=O)c1ccc(Cl)s1)C2=O (stereo not drawn)	-4	-9%	-8%	nt	nt	1
CCN(CC)Cc1c(-c2ccccc2)[nH]c2ccc(C)cc2c1=O	29*	nt	?	?	-13%	35*
N/C(Cc1ccc([N+](=O)[O-])cc1)=N\OC(=O)COc1ccccc1Cl	2	12%	-63%	21%	6%	14
CC(C)N1CC(COc2ccccc2Cl)OC1=O (stereo not drawn)	nt	nt	nt	7%[46.1 µM]	3%	nt
CC(=O)Nc1cc2c(cc1[N+](=O)[O-])OCCO2	8	50%	16%	11%[46.1 µM]	2%	-7
O=C(CSc1nc(-c2ccccc2)c(-c2ccccc2)[nH]1)Nc1ccc2c(c1)OCO2	15*	-3%	?	?	?	24
C=CCNC(=S)Nc1cccc(NC(=S)NCC=C)c1	1	13µM*	?	12%	20%	-10
CCn1cc(C(=O)O)c(=O)c2cc(F)c(N3CCNCC3)nc21	nt	3.6µM*	1.4µM*	nt	nt	nt
Cn1ccsc1=NC(=O)c1ccc(Cl)c([N+](=O)[O-])c1	16*	6%	1%	nt	nt	53*
CC(=O)Nc1cccc(NC(=S)Nc2cccc3ccccc23)c1	44*	19%	45%	nt	nt	84*
Cc1ccc(-n2c(SCC(=O)NCc3ccco3)nc3c(sc4ccccc43)c2=O)cc1	53*	?	-28%	?	?	119*
N#CN(CC(N)=O)c1nc(N2CCCCC2)nc(N2CCCCC2)n1	-3	?	-8%	?	4%	-17
Cc1ccc(SCC(=O)NC(C)c2ccccc2)cc1 (stereo not drawn)	14	?	?	12%	16%	34
O=C(Nc1ccc(N2CCOCC2)c(S(=O)(=O)Nc2ccccc2Cl)c1)c1ccccc1	nt	10µM*	?	nt	nt	nt
CCC1CCCCN1CCCNC(=O)CNC(=O)c1nn(-c2ccc(OC)c(Cl)c2)c(=O)c2ccccc12 (stereo not drawn)	-3	5.2µM*	?	?	6%[46.1 µM]	-12
N/C(=N\OC(=O)c1cccc(F)c1)c1ccccn1	1	-55%	?	nt	nt	17
O=C(NC(=S)Nc1ccccc1Br)c1ccco1	54*	-6%	?	2%[46.1 µM]	-27%	99*
COc1ccc(Nc2nccc(NCCO)n2)cc1	41*	nt	nt	nt	nt	72*
CCCCCCCCCC(=O)Nn1cnc2ccccc2c1=O	-2	29%	?	nt	nt	-7
